Several values for one entry are separate records, joined by “and”; a condition that tells them apart may be missing. Equal values may be shown once. This is part of a sample that, as a whole, favours compounds with a hit. Of some 83,000 tested, about 20% had one in any assay.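 For each line, cells grew in 96-well plates with the test compound present at a single concentration for 48 hours.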 Activity calls are given as the source filed them. The calls were made as follows: active = growth percent below 10; inactive = the rest.
test system: MDA-MB-468 breast; assay: NCI-60 one-dose screen, 48 h (100 = growth as untreated, 0 = no growth, -100 = all killed); details: 10 µM unless noted

SMILES | growth
COc1cc(/C=N/OC(=O)Nc2ccccc2)cc(OC)c1OC | 105% (inactive)
N#Cc1c(-c2ccccc2)nc(SCC(=O)Nc2nc(-c3ccc(Cl)cc3)cs2)[nH]c1=O | 85.7% (inactive)
CN1[C@@H]2CC[C@H]1/C(=C\c1ccccc1)C1=C2[C@@H](c2ccccc2)C(C#N)=C(N)O1 | 50.3% (inactive)
C=C1C(=O)O[C@H]2[C@H]1CC/C(COC(=O)N1CCC[C@H]1C(=O)Nc1ccc(OC)c(C(N)=O)c1O)=C\CC[C@@]1(C)O[C@@H]21 | -4.47% (active)
CCc1nc2ccccc2[nH]1 | 109% (inactive)
O=c1ccc2nc(-c3ccccc3)nn(-c3ccccc3)c-2c1 | -81.6% (active)
CCCCC[C@H]1CC=C2C(=O)C(Cl)=C[C@@H]2CC=CCCCC(=O)O[C@@H](CCCCC)CC=C2C(=O)C(Cl)=C[C@@H]2CC=CCCCC(=O)O[C@@H](CCCCC)CC=C2C(=O)C(Cl)=C[C@@H]2CC=CCCCC(=O)O1 | 50.2% [8 µM] (inactive)
COc1ccc(C(=O)c2cc(OC)c(OC)c(OC)c2)cc1O | -14.4% (active)
O=S(=O)(Nc1ccccc1)C1CCCCC1 | 110% (inactive) and 107% (inactive)
COc1cc(N=Nc2ccc(O)c3ncccc23)c2ncccc2c1 | -36.5% (active)
CCCC[N+]1(C)CCN=C1Cc1ccccc1 (stereo not given) | 82.3% (inactive)
CCCCCCN1C(=O)/C(=c2\sc3n(c2=O)C2C(NN=3)N(CC)C(=O)N2CC)c2ccccc21 (stereo not given) | -10.2% (active)
COC(=O)[C@@H](C)CNS(=O)(=O)N(c1cc(C(F)(F)F)cc(C(F)(F)F)c1)C1CCN(Cc2ccc(F)cc2)CC1 | 23.6% (inactive)
COc1cc(/C=C2\C(=O)N(CCCOc3cc(O)c4c(=O)cc(-c5ccccc5)oc4c3)c3ccccc32)cc(OC)c1O | 89.4% (inactive)
COC(=O)/C=C/c1cc(OC(C)=O)c2c(c1)C(C(=O)OC)C(c1ccc(OC(C)=O)c(OC(C)=O)c1)O2 (stereo not given) | 35.8% (inactive)
O=C(CSc1nc2sc3c(c2c(=O)n1-c1ccc(Cl)cc1)CCCC3)Nc1nc(-c2cccc(Br)c2)cs1 | 65.1% (inactive)
COc1ccc(-c2ncc(-c3ccccc3)[nH]2)cc1OC | 89.1% (inactive)
CCCN1C(=O)N(CCC)C2C1NN=c1s/c(=C3\C(=O)N(C(C)C)c4ccccc43)c(=O)n12 (stereo not given) | 35.7% (inactive)
NC(N)=Nc1nc2ccccc2n2c1nc1ccccc12 | 35.1% (inactive)
O=C(c1ccccc1)N(C(=S)NCCc1ccc(Cl)cc1)c1ccc(Cl)cc1 | 16.7% (inactive)

SMILES | growth
CN(C[C@@H]1COCCO1)S(=O)(=O)Nc1ccc2ccc3ncc(-c4cnn(C)c4)cc3c(=O)c2c1 | 49.9% (inactive)
CCOC(=O)c1sc2nc(-c3cccc(O)c3)nc(N3CCOCC3)c2c1C | 47.5% (inactive)
O=C1C=C(O)C(=O)C(CC2=C(O)C(=O)C=C(O)C2=O)=C1O | 98.7% (inactive)
CCC(=O)Nc1cc2c(cc1Cl)-c1ccccc1C2 | 97.9% (inactive)
O=C(Nc1cccc(-n2cc(-c3ccncc3)c(-c3ccc(O)c(Cl)c3)n2)c1)c1ccc(Cl)c(Cl)c1 | 68.9% (inactive)
COc1ccc(-c2cnnc3c(-c4cccc(C(F)(F)F)c4)cnn23)cc1 | 77.6% (inactive)
CC(C)c1ccc2occ(C=C3C(=O)NC(=O)NC3=O)c(=O)c2c1 | 96.9% (inactive)
O=C(CCl)N1CCCc2ccccc21 | 80.9% (inactive)
Cc1ccc2c(c1)C13C(=C2Br)CCCN1C(=O)c1ccccc13 (stereo not given) | 69.8% (inactive)
O=C(Nc1nc2ccccc2[nH]1)C(=O)Nc1nc2ccccc2[nH]1 | 103% (inactive)
CCOC(=O)c1c(/N=C2\SC(=O)/C(=C\C(=O)OC)N2NC)sc2c1CCN(C(=O)OCC)C2 | 100% (inactive)
Fc1ccc(Nc2ncnc3ccc(-c4cnc5[nH]ccc5c4)cc23)cc1Cl | -29.7% (active)
CC1=CSC2=NC(c3ccc(Cl)c(Cl)c3)=CC(c3ccc(Cl)cc3)N12 (stereo not given) | -61.3% (active)
COC[C@@]1(C)CC[C@]2(C)CC[C@]3(C)C(=CC[C@@H]4[C@@]5(C)CCCNC(C)(C)[C@@H]5CC[C@]43C)C2C1 (stereo not given in full) | 50.9% (inactive)
O=C(/C=C/c1ccccc1)Nc1ncc(Cc2ccccc2Cl)s1 | 8.79% (active)
COC(=O)[C@H]1Cc2c([nH]c3ccccc23)[C@H](c2ccc3c(c2)OCO3)N1 | 102% (inactive)
CN(C)c1ccc(/C=C2\Cc3c(F)ccc(Br)c3C2=O)cc1 | -29.4% (active)
CCN1CCN(c2nc(NNC(=O)c3cccc(OC)c3)nc(N3CCN(C(c4ccccc4)c4ccccc4)CC3)n2)CC1 | 54.7% (inactive)
CCc1c(C)c2cc(-n3c(-c4ccc(OC)cc4)csc3=N)c(O)c(C)c2oc1=O | 17% (inactive)
O=C(N=Nc1c(O)[nH]c2ccccc12)Nc1ccc(Cl)cc1 | 81.7% (inactive)

Reference: PubChem BioAssay (NCI)
